Data published in PubChem BioAssay (NCI).
About 83,000 compounds went through this panel and 20% of them were active in at least one assay; those are over-represented in the sample as a whole.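 Cells were grown in 96-well plates and exposed to the test compound at a single concentration for 48 hours; results are reported as percent growth, with values below 10 considered active.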 Calls of active or inactive are those of the source.

Experiments:
Assay in all cases: NCI-60 one-dose screen, 48 h (100 = growth as untreated, 0 = no growth, -100 = all killed)
Settings in all cases: 10 µM unless noted
HCT-15 colon = system: HCT-15 colon
HT29 colon = system: HT29 colon
SNB-75 CNS = system: SNB-75 CNS
SNB-19 CNS = system: SNB-19 CNS
U251 CNS = system: U251 CNS
PC-3 prostate = system: PC-3 prostate
SK-MEL-5 melanoma = system: SK-MEL-5 melanoma
UACC-62 melanoma = system: UACC-62 melanoma
LOX IMVI melanoma = system: LOX IMVI melanoma
SK-MEL-28 melanoma = system: SK-MEL-28 melanoma

Measured: growth

N#CC1=C(N)n2nc(-c3ccncc3)nc2NC1c1cccc2ccccc12 (stereo not given)
inactive: HCT-15 colon 90.4% | HT29 colon 97.8% | SNB-75 CNS 67.6% | SNB-19 CNS 92.8% | U251 CNS 86.7% | PC-3 prostate 76% | SK-MEL-5 melanoma 88.6% | UACC-62 melanoma 72.4% | LOX IMVI melanoma 79% | SK-MEL-28 melanoma 106%

Cc1ccc2c(c1)ncn2-c1ncnc2c1CC(C)c1ccccc1N2C (stereo not given)
active: HCT-15 colon 8.43% | HT29 colon 0.836% | SK-MEL-5 melanoma -49.2%
inactive: SNB-75 CNS 43.9% | SNB-19 CNS 37.6% | U251 CNS 12.1% | PC-3 prostate 20.9% | UACC-62 melanoma 21.5% | LOX IMVI melanoma 20.8% | SK-MEL-28 melanoma 44.4%

Nc1c(C(=O)Nc2cccc(C(F)(F)F)c2)sc2nc3c(cc12)C(O)CCC3 (stereo not given)
active: SNB-75 CNS -6.78%
inactive: HCT-15 colon 36.7% | HT29 colon 17.7% | SNB-19 CNS 86.8% | U251 CNS 16.8% | PC-3 prostate 23.4% | SK-MEL-5 melanoma 25.7% | UACC-62 melanoma 41.4% | LOX IMVI melanoma 47.8% | SK-MEL-28 melanoma 49%

O=C(CSc1nc(-c2ccc(Cl)cc2)cn1-c1ccc(Cl)cc1)c1ccc(Br)cc1
inactive: HCT-15 colon 85.2% | HT29 colon 66.9% | SNB-75 CNS 44.4% | SNB-19 CNS 77.8% | U251 CNS 37.5% | PC-3 prostate 50.3% | SK-MEL-5 melanoma 94.9% | UACC-62 melanoma 72.1% | LOX IMVI melanoma 73.4% | SK-MEL-28 melanoma 87.1%

CCCCn1c(=O)c(C2CNC(=O)c3ccccc3N2)cc2ccccc21 (stereo not given)
inactive: HCT-15 colon 101% | HT29 colon 103% | SNB-75 CNS 84% | SNB-19 CNS 91% | U251 CNS 98% | PC-3 prostate 106% | SK-MEL-5 melanoma 102% | UACC-62 melanoma 88.4% | LOX IMVI melanoma 97.3% | SK-MEL-28 melanoma 102%

COc1cccc(NC(=O)Cn2cc3c(=O)oc4ccccc4c3n2)c1
inactive: HCT-15 colon 109% | HT29 colon 105% | SNB-75 CNS 64.7% | SNB-19 CNS 102% | U251 CNS 125% | PC-3 prostate 97.4% | SK-MEL-5 melanoma 100% | UACC-62 melanoma 100% | LOX IMVI melanoma 113% | SK-MEL-28 melanoma 94%

CCOC(=O)CC(C#N)(CC(=O)OCC)C(=O)OCC
inactive: HCT-15 colon 99.4% | HT29 colon 125% | SNB-75 CNS 89.7% | SNB-19 CNS 111% | U251 CNS 94.8% | PC-3 prostate 89.2% | SK-MEL-5 melanoma 98% | UACC-62 melanoma 97.7% | LOX IMVI melanoma 103% | SK-MEL-28 melanoma 98%

Nc1nc(N)c2nc(CNc3ccc(C(=O)CC(CCC(=O)O)C(=O)O)cc3)cnc2n1 (stereo not given)
inactive: HCT-15 colon 33.3% | HT29 colon 36.7% | SNB-75 CNS 71.7% | SNB-19 CNS 42.9% | U251 CNS 36.2% | PC-3 prostate 33.6% | SK-MEL-5 melanoma 22.8% | UACC-62 melanoma 26.6% | LOX IMVI melanoma 20.5% | SK-MEL-28 melanoma 68.7%

O=C(CNc1c(Cl)cccc1Cl)Nc1ccc(-c2nc3ccccc3s2)cc1
active: HCT-15 colon 2.42% | LOX IMVI melanoma -49.3%
inactive: HT29 colon 69.8% | SNB-75 CNS 59.2% | SNB-19 CNS 73.9% | U251 CNS 27.7% | PC-3 prostate 85.9% | SK-MEL-5 melanoma 21.2% | UACC-62 melanoma 35.1% | SK-MEL-28 melanoma 104%

CCCCNc1nnc(-c2cc(-c3cc4ccccc4o3)nn2-c2ccccc2)o1
inactive: HCT-15 colon 95.3% | HT29 colon 93.6% | SNB-75 CNS 102% | SNB-19 CNS 91.2% | U251 CNS 82.1% | PC-3 prostate 83.6% | SK-MEL-5 melanoma 71.9% | UACC-62 melanoma 76.7% | LOX IMVI melanoma 82.3% | SK-MEL-28 melanoma 108%

CC1CCN(C(=O)CSc2nc3sc4c(c3c(=O)[nH]2)CCCC4)CC1
inactive: HCT-15 colon 102% | HT29 colon 116% | SNB-75 CNS 99.5% | SNB-19 CNS 106% | U251 CNS 95.5% | PC-3 prostate 100% | SK-MEL-5 melanoma 91.8% | UACC-62 melanoma 105% | LOX IMVI melanoma 86.4% | SK-MEL-28 melanoma 125%

CC(=O)c1cc(C(=O)c2ccc3c(c2)Sc2ccccc2N3)c2cc(C)ccn12
inactive: SNB-19 CNS 31.6% | U251 CNS 11.3% | PC-3 prostate 18% | UACC-62 melanoma 30.2% | LOX IMVI melanoma 17% | SK-MEL-28 melanoma 56.1%
active: HCT-15 colon 8.38% | HT29 colon -57% | SNB-75 CNS 9.11% | SK-MEL-5 melanoma -26.6%

O=C(Nc1ccc(F)cc1)c1cc([N+](=O)[O-])ccc1O
inactive: HCT-15 colon 68.1% | HT29 colon 61.7% | SNB-75 CNS 78.1% | SNB-19 CNS 70.9% | U251 CNS 61.6% | PC-3 prostate 54.7% | SK-MEL-5 melanoma 30% | UACC-62 melanoma 36.8% | LOX IMVI melanoma 56.3% | SK-MEL-28 melanoma 55.9%

CC(=O)Nc1nc(C(=O)N2N=C(C)/C(=C/c3ccc(Cl)cc3)C2=O)cs1
inactive: HCT-15 colon 100% | HT29 colon 108% | SNB-75 CNS 98.3% | SNB-19 CNS 104% | U251 CNS 101% | PC-3 prostate 98% | SK-MEL-5 melanoma 104% | UACC-62 melanoma 111% | LOX IMVI melanoma 101% | SK-MEL-28 melanoma 110%

C=CC(=O)N[C@H](/C=C/C(=O)OCC)Cc1ccc(-c2cc(Cl)cc(Cl)c2)cc1
inactive: HCT-15 colon 79.2% | HT29 colon 86.9% | SNB-75 CNS 82.5% | SNB-19 CNS 91.1% | U251 CNS 79% | PC-3 prostate 60.7% | SK-MEL-5 melanoma 72.8% | UACC-62 melanoma 60.9% | LOX IMVI melanoma 86.7% | SK-MEL-28 melanoma 113%

COc1ccc(-c2nc3sccn3c2-c2ccnc(NCCCNS(=O)(=O)c3ccc(C)cc3)n2)cc1
inactive: HCT-15 colon 16.8% | HT29 colon 18.4% | SNB-75 CNS 77.4% | SNB-19 CNS 71.7% | U251 CNS 45.1% | PC-3 prostate 31.5% | UACC-62 melanoma 10.9% | LOX IMVI melanoma 11% | SK-MEL-28 melanoma 41.5%
active: SK-MEL-5 melanoma -5.18%

CCOC(=O)[C@H](CSSc1ncnc2cc[nH]c12)NC(=O)[C@@H](C)c1ccc2cc(OC)ccc2c1
inactive: HCT-15 colon 19.6% | HT29 colon 15.7% | SNB-75 CNS 50.1% | SNB-19 CNS 91.8% | U251 CNS 35.6% | PC-3 prostate 36.3% | SK-MEL-5 melanoma 45% | LOX IMVI melanoma 10.3% | SK-MEL-28 melanoma 69.2%
active: UACC-62 melanoma 7.27%

Nc1c(C(=O)Nc2ccccc2)sc2nc3c(cc12)CCC3
inactive: HCT-15 colon 55.7% | HT29 colon 88% | SNB-75 CNS 65.5% | SNB-19 CNS 85.1% | U251 CNS 70.9% | PC-3 prostate 81% | SK-MEL-5 melanoma 68.7% | UACC-62 melanoma 69.8% | LOX IMVI melanoma 89.1% | SK-MEL-28 melanoma 80.4%

CCCCCCCN(CCCCCCC)C(=N)c1ccc(OC)c2ccccc12
active: HCT-15 colon -81.4% | HT29 colon -78.8% | SNB-75 CNS -98.2% | SNB-19 CNS -80.7% | U251 CNS -90.5% | PC-3 prostate -92.3% | SK-MEL-5 melanoma -93.2% | UACC-62 melanoma -76.5% | LOX IMVI melanoma -98.7% | SK-MEL-28 melanoma -82.9%

Clc1nc2ccccc2nc1CI
inactive: HCT-15 colon 74.9% | HT29 colon 117% | SNB-75 CNS 89.2% | SNB-19 CNS 103% | U251 CNS 113% | PC-3 prostate 89.6% | SK-MEL-5 melanoma 83% | UACC-62 melanoma 100% | SK-MEL-28 melanoma 103%
active: LOX IMVI melanoma 8.23%

COc1ccc(/C(=N\O)c2cc(OC)c(OC)c(OC)c2)c(OC)c1N
active: HT29 colon 4.28% | SNB-75 CNS -8.55%
inactive: HCT-15 colon 11.3% | SNB-19 CNS 32.8% | U251 CNS 18.3% | PC-3 prostate 20.9% | SK-MEL-5 melanoma 11.3% | UACC-62 melanoma 30% | LOX IMVI melanoma 42.5% | SK-MEL-28 melanoma 59.3%

Nc1nn2cc(-c3ccc(Cl)s3)nc2c2ccccc12
inactive: HCT-15 colon 87.5% | HT29 colon 92% | SNB-75 CNS 81.6% | SNB-19 CNS 93% | U251 CNS 94.7% | PC-3 prostate 83.8% | SK-MEL-5 melanoma 84% | UACC-62 melanoma 81.6% | LOX IMVI melanoma 82.2% | SK-MEL-28 melanoma 94.2%

CC(=O)Nc1ccc2c(c1)/C(=C\C=C/c1ccc([N+](C)(C)C)cc1)c1ccccc1-2
active: SNB-75 CNS -1.84%
inactive: HCT-15 colon 89.1% | HT29 colon 59.2% | SNB-19 CNS 36.6% | U251 CNS 26% | PC-3 prostate 68.4% | SK-MEL-5 melanoma 36.1% | UACC-62 melanoma 100% | LOX IMVI melanoma 80.1% | SK-MEL-28 melanoma 66.3%

COc1cc2nc(N3CCC[C@@H](NC4=CC(=O)c5ccccc5C4=O)C3)nc(N)c2cc1OC
active: HCT-15 colon -67.2% | HT29 colon -59.8% | SNB-75 CNS -92.3% | SNB-19 CNS -49.7% | U251 CNS -89.3% | LOX IMVI melanoma -65.3%
inactive: PC-3 prostate 23% | SK-MEL-5 melanoma 94% | UACC-62 melanoma 87.8% | SK-MEL-28 melanoma 109%

CS(=O)(=O)N(c1cc(-c2ccc3ncnc(Nc4cccc(Cl)c4)c3c2)cnc1Cl)S(C)(=O)=O
inactive: HCT-15 colon 10.4% | HT29 colon 11.7% | SNB-19 CNS 24.3% | U251 CNS 20.8% | PC-3 prostate 10.7%
active: SNB-75 CNS -3.18% | SK-MEL-5 melanoma -60.7% | UACC-62 melanoma -6.31% | LOX IMVI melanoma 2.19% | SK-MEL-28 melanoma -6.78%

CCN1C(=O)N[C@H]2[C@@H]3NC(=O)c4ccc(Cl)n4[C@@H]3C[C@]21O
active: HT29 colon 2.91% | SNB-75 CNS -2.5% | SNB-19 CNS -8.44% | U251 CNS -5.63% | PC-3 prostate 9.77% | SK-MEL-5 melanoma -28.7% | UACC-62 melanoma -20.9% | LOX IMVI melanoma -6.47% | SK-MEL-28 melanoma -6.88%
inactive: HCT-15 colon 13.4%

COc1ccc(/C=C/C(=O)/C=C/c2cc3ccc(Cl)cc3[nH]c2=O)cc1
inactive: HCT-15 colon 87.4% | HT29 colon 80.6% | SNB-75 CNS 76.2% | SNB-19 CNS 80.9% | U251 CNS 53.3% | PC-3 prostate 76.1% | SK-MEL-5 melanoma 98.6% | UACC-62 melanoma 72.1% | LOX IMVI melanoma 48.5% | SK-MEL-28 melanoma 103%
